# NPSR antag – qHTS Assay for Antagonists of the Neuropeptide S Receptor: cAMP Signal Transduction; Q6W5P4; CHO-NPSR cells, cAMP TR-FRET, antagonist mode; Potency, µM (series often up to 38.3 µM), without a hit: top-dose activity change, negative = inhibition, hits mostly inhibitors; 220,000 compounds, 1% hits; AID 1461, 2008; also: potency is read from the fitted curve at half-maximal effect; % is scaled to controls: 0 for no effect and ±100 for the full control effect; nearly all actives have a fitted effect of over 50% in size
# PTHR1 agonist – qHTS for PTHR1 Agonists: Primary Screen | AID 743266, 2014 | Potency, µM (series often up to 115 µM), for the others: top-dose activation, usual class: activators | Parathyroid hormone/parathyroid hormone-related peptide receptor (Homo sapiens), Q03431 | 410,000 compounds, 0.075% hits | HEK293 GP2 PTHR1 cells, GloSensor cAMP luminescence, 1 h; also: potency is read from the fitted curve at half-maximal effect; nearly all actives have a fitted effect of over 55% in size
#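 HEK-293-derived GP2 cells expressing PTHR1 and a GloSensor cAMP reporter, 3,000/well, plated overnight, given luciferin plus IBMX (each 0.5 mM as added) for 1 h at 37 °C, then compound for 1 h at 37 °C. Luminescence was read after 15 min at room temperature.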
# RXFP1 antagonist – qHTS Assay for Antagonists of the Relaxin Receptor RXFP1. HEK293-RXFP1, relaxin-stimulated cAMP HTRF, 30 min; hits give low values. activity change, negative = inhibition, % at 57.5 µM. 350,000 compounds, 0.59% hits. AID 1259400, 2018;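 active = activity change of -60% or lower, but not beyond a set lower limit; inconclusive = change between -60% and -40%, or beyond the set limit; inactive = change above -40%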; also: % is scaled to controls: 0 for no effect and ±100 for the full control effect
# Target sequence (Q9HBX9 whole entry, looked up): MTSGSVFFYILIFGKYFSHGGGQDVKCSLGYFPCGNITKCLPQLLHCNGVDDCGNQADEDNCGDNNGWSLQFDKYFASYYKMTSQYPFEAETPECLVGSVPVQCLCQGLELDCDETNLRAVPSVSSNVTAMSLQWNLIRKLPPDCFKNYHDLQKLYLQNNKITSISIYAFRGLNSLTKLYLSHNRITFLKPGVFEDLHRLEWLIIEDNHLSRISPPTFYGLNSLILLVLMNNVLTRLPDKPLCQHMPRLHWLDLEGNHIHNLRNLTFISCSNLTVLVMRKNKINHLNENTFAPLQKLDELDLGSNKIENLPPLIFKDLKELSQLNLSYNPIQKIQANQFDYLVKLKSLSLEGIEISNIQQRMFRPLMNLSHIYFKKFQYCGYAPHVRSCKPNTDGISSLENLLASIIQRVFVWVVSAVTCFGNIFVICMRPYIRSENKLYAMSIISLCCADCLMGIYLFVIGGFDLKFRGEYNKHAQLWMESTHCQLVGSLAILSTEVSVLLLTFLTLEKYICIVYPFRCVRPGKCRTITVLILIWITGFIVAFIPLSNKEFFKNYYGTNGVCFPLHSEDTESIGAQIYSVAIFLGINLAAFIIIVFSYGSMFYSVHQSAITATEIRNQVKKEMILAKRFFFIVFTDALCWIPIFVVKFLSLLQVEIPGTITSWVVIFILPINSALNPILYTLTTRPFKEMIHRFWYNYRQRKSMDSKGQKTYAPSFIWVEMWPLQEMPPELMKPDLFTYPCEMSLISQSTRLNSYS
# TCR activator – Activators of T cell receptors: qHTS campaign; Potency, µM (titrated, usually from 9.22 µM), inactives show top-dose activation of IL-2 secretion, hits mostly activators; primary human leukocytes, anti-CD3, IL-2 HTRF, 48 h; AID 504894, 2011; 330,000 tested, under 10 active; also: % of control where 0% means no effect
#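 IL-2 release read by HTRF sandwich (Eu cryptate donor, d2 acceptor, 665 nm emission) after 48 hr exposure of primary human leukocytes to compound together with anti-CD3 beads in the absence of co-stimulatory signals.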
# TSHR antag – Antagonists of the Thyroid Stimulating Hormone Receptor: HTS campaign; Thyrotropin receptor (Homo sapiens), P16473; TSHR-expressing cells, TSH-stimulated cAMP HTRF, 2 h; hits give low values; activity change, negative = inhibition, % at 11.5 µM; 330,000 compounds, 0.2% hits; AID 504810, 2011;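 active = activity change below a set negative limit, meaning inhibition stronger than a set level, cut at about -70% in these data; inconclusive = activity change between two set negative limits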; also: % is scaled to controls: 0 for no effect and ±100 for the full control effect
#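 Inhibition of cAMP made by TSHR-expressing cells under TSH stimulation (4nM final, EC80; 2 h, 37 deg C) is quantified with a one-step lysis HTRF kit, anti-cAMP cryptate versus cAMP-d2.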
# RXFP1 ag – qHTS Assay for Agonists of the Relaxin Receptor RXFP1; Relaxin receptor 1 (Homo sapiens), Q9HBX9; HEK293T-RXFP1 cAMP TR-FRET, 30 min; response scale: percent of porcine relaxin response, buffer zero; Potency, µM (top dose mostly 57.5 µM), for the others: at the top dose activation, most hits filed as activators; 370,000 compounds, 0.3% hits; AID 2676, 2010; also: potency is read from the fitted curve at half-maximal effect; % is scaled to controls: 0 for no effect and ±100 for the full control effect; nearly all actives have a fitted effect of over 60% in size
#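 Agonist response is measured as cAMP accumulation in an RXFP1-transfected HEK293T line under PDE4 inhibition. Values are scaled between buffer-only and 29 nM porcine relaxin, and EC50s come from standard Hill equation fits.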
# An asterisk follows results filed as active; i = inactive; ? = inconclusive; · = no result given; [ ] = remark or other dose. This is one part of a sample in which hits are shown more often than they occur. Unless noted, calls follow the shape of the dose curve; as a rule, active = well fitted curve in the direction sought with a large enough effect; inconclusive = small, poorly fitted or top-dose-only effect, or another doubt; inactive = no such curve, though single readings can be large; an effect the other way counts as inactive or inconclusive.
SMILES,NPSR antag,PTHR1 agonist,RXFP1 antagonist,TCR activator,TSHR antag,RXFP1 ag
Cc1cccc(-c2csc(N3CCC(C(N)=O)CC3)n2)c1,·,·,·,·,-6,·
C(=N\Nc1nc(Nc2ccccc2)nc(Nc2ccccc2)n1)/c1ccncc1,3%,-8%,-61*,3%,-2,-1%
CCOc1ccc2nc(Cl)c(C3CC(c4ccco4)=NN3S(C)(=O)=O)cc2c1 (centres undefined),1%[7.67 µM],-9%,-71*,0%,-1,9%
O=C(Nc1cccc2c1CCCC2)c1ccc(Cl)c([N+](=O)[O-])c1,-28%,-34%,-70*,5%[46.1 µM],-34,-1%
Cc1ccc(S(=O)(=O)C(CNC(=O)C(=O)NCc2ccccc2C)c2cccs2)cc1 (centres undefined),·,-10%,·,·,·,0%
CCOC(=O)c1cc(-c2ccc(C)cc2)n(CCCC(=O)Nc2cc(C)ccc2C)c1,·,9%,-13,·,·,-2%
N[C@H](C(=O)O)[C@@H](O)c1ccc(O)c(O)c1,·,·,19,·,·,·
Cc1onc(-c2ccccc2)c1C(=O)Cl,·,·,-5,·,·,·
CCCCNC(=O)c1sc(=S)n2c1[nH]c(=O)c1ccccc12,-23%[46.1 µM],-18%[57.5 µM],-18,0%,-74*,-1%
O=C(O)c1ccc(NC2=C(Cl)C(=O)c3ccccc3C2=O)cc1,?,-35%,-9,6%,-87*,1%
CC(C)(Oc1ccc(Cl)cc1)C(=O)OCCCOC(=O)C(C)(C)Oc1ccc(Cl)cc1,·,·,-23,·,·,·
Cc1nc2ccc([N+](=O)[O-])cc2nc1C,23%,i,0,11%,-5,5%
Cc1ccc(C)c(OCCC(=O)OCC(=O)N(C)c2c(N)n(Cc3ccccc3)c(=O)[nH]c2=O)c1,·,i,-64*,-3%,4,1%
CN(C)c1ccc(NC(=O)Cn2c(SCc3ccc(F)cc3)nc3ccncc32)cc1,·,21%,·,·,·,1%
COc1ccccc1NC(=O)c1ccccc1NS(=O)(=O)c1cccs1,-11%,-25%,10,0%,2,0%
O=C(c1ccc(Cl)c([N+](=O)[O-])c1)N1CCN(S(=O)(=O)c2ccc(Cl)cc2)CC1,·,-22%,1,4%,-7,-1%
COc1ccc(N(Cc2cccs2)C(=O)COc2cc(C)c(Cl)c(C)c2)cc1,·,-69%,-69*,·,·,-2%
Cc1ccc2nc(Cl)c(C3CC(c4ccco4)=NN3S(C)(=O)=O)cc2c1 (centres undefined),6%[7.67 µM],-12%,-16,1%,-2,9%
CC(=O)Nc1ccc2c(c1)Cc1cc(N3C(=O)C=CC3=O)ccc1-2,·,-11%,-61*,-7%,·,·
CC(=O)c1ccc(N(C(=O)CNC(=O)c2ccco2)C(C(=O)NC2CCCC2)c2ccncc2)cc1 (centres undefined),·,i,-4,0%,-93*,4%
Cc1ccc(C)n1-c1ccc(C(=O)NN)cc1,-7%[46.1 µM],-51%,-71*,6%[46.1 µM],7,-1%
CC(C)Oc1ccc(CNC(=O)c2cccc(NC(=O)c3nsc4ccccc34)c2)cc1,·,-26%,-24,·,·,4%
CC(=O)N1c2ccc(S(=O)(=O)NCCC(=O)Nc3ccc(C)c(Cl)c3)cc2CC1C (centres undefined),·,i,-4,-18%,-2,0%
CC(C)CCCC(C)NCCC(C)C (centres undefined),·,·,4,·,·,·
CCCc1cc(=O)oc2c(C)c3c(cc12)CN(CCc1ccc(Cl)cc1)CO3,·,i,-8,·,·,1%
N#Cc1cc([N+](=O)[O-])c2sc(C(N)=O)[n+]([O-])c2c1,·,·,·,·,-22,·
O=C(Nc1ccc(Nc2ccccc2)cc1)c1ccco1,-16%[46.1 µM],21%,-81*,5%,-2,-2%
